Only some compounds are listed: those with a hit (about 2.6% of all), similar ones and a draw of the others.
A3A deaminase = APOBEC3A ssDNA deaminase inhibitors, primary screen, selectivity assay for APOBEC3G inhibitor project, biochemical, FAM/TAMRA oligo cleavage fluorescence. inhibition, % at 20 µM. recombinant A3A, FAM/TAMRA ssDNA deamination fluorescence. 330,000 tested, 0.41% active. DNA dC->dU-editing enzyme APOBEC-3A (Homo sapiens), P31941;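 active = at least 40% inhibition at 20 µM here, with at most 30% in a related deaminase screen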
Target sequence (P31941 whole entry, looked up): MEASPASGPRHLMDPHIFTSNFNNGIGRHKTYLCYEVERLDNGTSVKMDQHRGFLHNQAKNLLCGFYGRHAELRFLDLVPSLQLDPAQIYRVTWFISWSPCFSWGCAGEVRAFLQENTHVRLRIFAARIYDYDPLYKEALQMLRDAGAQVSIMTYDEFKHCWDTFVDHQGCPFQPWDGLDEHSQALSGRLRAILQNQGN
APOBEC3G inh = APOBEC3G DNA deaminase inhibitors, primary screen, biochemical, fluorescence, single-stranded DNA substrate, uHTS; 330,000 tested, 0.28% active; AID 493012, 2011; DNA dC->dU-editing enzyme APOBEC-3G (Homo sapiens), Q9HC16; inhibition, % at 20 µM; recombinant A3G, ssDNA deamination FAM/TAMRA fluorescence;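 active = inhibition of at least 40% at 20 µM, with no more than 30% in the related APOBEC3A deaminase screen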
Target sequence (Q9HC16 whole entry, looked up): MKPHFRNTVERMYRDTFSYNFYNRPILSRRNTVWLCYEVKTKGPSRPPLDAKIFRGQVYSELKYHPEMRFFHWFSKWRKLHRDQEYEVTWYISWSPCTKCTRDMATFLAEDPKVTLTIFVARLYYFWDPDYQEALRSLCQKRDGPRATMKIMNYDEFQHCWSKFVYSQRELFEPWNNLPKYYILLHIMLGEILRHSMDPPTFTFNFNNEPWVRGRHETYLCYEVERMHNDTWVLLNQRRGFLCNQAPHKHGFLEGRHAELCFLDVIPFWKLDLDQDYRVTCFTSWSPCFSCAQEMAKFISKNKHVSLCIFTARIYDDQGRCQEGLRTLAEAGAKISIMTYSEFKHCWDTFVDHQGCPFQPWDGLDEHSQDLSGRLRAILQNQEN
eIF4H inh = human eIF4H binding inhibitors, primary screen, translation initiation inhibitor project, biochemical, uHTS, fluorescence polarization; 290,000 tested, 0.94% active; inhibition, % at 35 µM; Eukaryotic translation initiation factor 4H (Homo sapiens), Q15056; eIF4H fluorescence polarization binding assay;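 note: calls also rest on retests at 20 µM and on dose response follow-up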
PABP FP inh = PABP poly(A) RNA binding inhibitors, primary screen, biochemical, fluorescence polarization, uHTS | Polyadenylate-binding protein 1 (Homo sapiens), P11940 | calls only at 35 µM | 290,000 tested, 1% active | AID 2014, 2009;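 note: calls also rest on retests at 20 µM and on dose response follow-up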
PHOSPHO1 block = PubChem AID 1565; inhibition, % at 13.3 µM; recombinant PHOSPHO1, absorbance phosphatase assay; 290,000 tested, 1.1% active; Phosphoethanolamine/phosphocholine phosphatase (Homo sapiens), Q8TCT1; in the data active = inhibition above about 60%
MLLE-PAM2 inh = inhibitors of PABP1 MLLE–PAM2 peptide binding, primary screen, biochemical, fluorescence polarization, FITC-PAM2, GST-MLLE; inhibition, % at 20 µM; 360,000 tested, 0.36% active; AID 588489, 2011; in the data active = inhibition above about 35%, passing the limit was not always enough
Numbers stand for hits; 0 = inactive; ? = inconclusive; - = no result given; + = active, no number. Unless noted, the rule behind the calls is not given here.

SMILES	A3A deaminase	APOBEC3G inh	eIF4H inh	PABP FP inh	PHOSPHO1 block	MLLE-PAM2 inh
CN(C)CCCN1C(=O)c2cccc3c([N+](=O)[O-])ccc(c23)C1=O	-	-	?	0	0	57
CC(=O)c1c(N2CCN(c3cccc(Cl)c3)CC2)nc(=S)n(-c2ccccc2)c1C	0	0	84	+	0	0
CC(=O)Nc1nc2n(n1)C(c1ccc(F)cc1)C=C(c1ccccc1)N2 (stereo unspecified)	0	0	0	0	0	0
O=C(O)CSc1cc(C(=O)c2cc(F)ccc2O)cn2c(=O)c3c(-c4ccccc4)csc3nc12	0	0	50	0	0	0
CC1=NN(c2ccc(N)cc2)C(=O)C1	0	0	0	+	0	0
COCCNC(=S)NC1CC2CCCC(C1)N2Cc1cccs1 (stereo unspecified)	0	0	0	0	0	0
CCOc1ccc(C(Nc2ccc(C)cc2)P2(=O)OCC(C)(C)CO2)cc1 (stereo unspecified)	0	0	98	+	0	0
COc1ccccc1OCC(=O)Nn1c(=S)[nH]c2ncccc2c1=O	0	0	0	0	0	43.7
OCc1nc2nc(Cl)c(Cl)nc2[nH]1	0	0	52	+	0	0
CCCc1cc(SCC(=O)Nc2c(C)n(C)n(-c3ccccc3)c2=O)n2c(nc3ccccc32)c1C#N	0	0	0	0	100	-
COc1ccc(S(=O)(=O)NC2CCc3ccccc32)cc1OC (stereo unspecified)	0	0	0	0	0	0
CC(C)[C@H](NC(=O)c1ccccc1F)C(=O)NCc1ccc(S(N)(=O)=O)cc1	0	0	0	0	0	0
C=CCc1cccc2cc(C(=O)Nc3ccc(S(=O)(=O)Nc4nnc(CC)s4)cc3)c(=O)oc12	-	-	67	+	85	0
CCOC(=O)c1sc2cc([N+](=O)[O-])cc(SCC(C)C)c2c1N	0	0	0	0	64.0	0
CCCCn1c(N)c(N(CCOC)C(=O)COC(=O)CCOc2ccccc2C)c(=O)[nH]c1=O	0	0	-	-	-	0
COc1cc(NC(=O)c2cc(C)no2)c(OC)cc1Cl	0	0	0	0	0	0
O=C(CSc1nc2ccccc2n1CCc1ccccc1)N1CCOCC1	0	0	0	0	0	0
CS(=O)(=O)Nc1ccc(C2=NN(S(=O)(=O)c3ccc(F)cc3)C(c3ccco3)C2)cc1 (stereo unspecified)	0	0	+	0	0	0
CC1(C(=O)Nc2ccc(Cl)c(Cl)c2)CCN1C(=O)Cc1cccc2ccccc12 (stereo unspecified)	-	-	-	-	-	0
Cc1ccc(Cl)cc1Nc1nc(-c2sc(NC(=O)C(C)(C)C)nc2C)cs1	0	0	0	0	72.0	0
O=C(CSc1ccc(-c2ccccc2)nn1)c1ccccc1	0	0	0	0	0	0
CC1=CC(=O)C=CC1=Nc1ccc(N(C)C)cc1	-	-	-	-	-	51
COc1ccc(-c2cc(=O)c3ccc(O)cc3o2)cc1	-	-	-	-	-	0
CCN(CC)c1ccc(NC(=O)Nc2cccc(C(C)=O)c2)cc1	0	0	0	0	74	0
COCCCNC(=S)NC1CC2CCCC(C1)N2Cc1cccs1 (stereo unspecified)	0	0	0	0	69	0
SMILES	A3A deaminase	APOBEC3G inh	eIF4H inh	PABP FP inh	PHOSPHO1 block	MLLE-PAM2 inh
O=C(O)c1ccc(Cl)c2c1C1C=CCC1C(c1ccccn1)N2 (stereo unspecified)	0	0	99.7	+	82.8	-
COc1ccc(/C=C2\SC(=S)N(CCCC(=O)Nc3ccccc3C(=O)O)C2=O)cc1OC	0	0	0	+	0	0
Cc1ncc2c(c1OC(=O)c1ccccc1)COC(C)(C)OC2	0	0	0	0	0	0
COc1ccc(C(=O)NC(=S)N2CCCc3ccccc32)cc1OC	0	0	0	0	0	41
C[C@@H]1CN([C@H](C)CO)C(=O)CCCn2cc(nn2)CO[C@H]1CN(C)C(=O)Nc1ccc(F)cc1	-	-	-	-	-	0
CCC12CCCN3CCC4(C(=C(C(=O)OC)C1)Nc1ccccc14)C32 (stereo unspecified)	-	-	0	+	99	0
Cc1ccc2c(c1)c(C)cc(=O)n2CCC(=O)O	0	0	88	0	0	0
O=C1C([N+](=O)[O-])=C(O)c2cccc3cccc1c23	-	-	85.3	+	0	-
COc1cccc(CN(C)CCCn2cnc3c(SC)ncnc32)c1	-	-	-	-	-	0
CC(C)(C)NC(=O)CSc1nc2ccccc2n1-c1ccccc1	0	0	0	0	62	0
CCNC(=O)CSc1nnc(CN2CCCCCC2=O)n1-c1ccccn1	0	0	0	0	0	0
CC1(C)Cc2c(sc3[nH]c(=S)n(Cc4ccccc4)c(=O)c23)CO1	0	0	0	0	76	0
O=C(NC(=S)NCc1ccccc1)c1cccs1	0	0	0	0	0	0
COc1ccc(COc2cc(-c3cccc(OC)c3)nc3ccc(NC(=O)c4ccc(OC)cc4)cc23)cc1	0	0	0	0	67	0
O=C(O)CN1C(=O)/C(=C2\SC(=S)N(C(Cc3ccccc3)C(=O)O)C2=O)c2ccccc21 (stereo unspecified)	0	0	0	0	0	39
O=C(Nc1ccc(C(=O)N2CCCCC2)cc1)[C@H]1O[C@@H](n2ccc(=O)[nH]c2=O)[C@H](O)[C@@H]1O	-	-	-	-	-	0
CCOC(=O)C1C(c2ccc(O)c(O)c2)NC(=S)NC1(O)C(F)(F)F (stereo unspecified)	0	0	0	0	0	0
Cc1ccc(S(=O)(=O)C(C#N)c2nc3ccccc3nc2N2CCCCC2)cc1 (stereo unspecified)	-	-	?	?	93	-
S=c1[nH]nc(-c2cccc(Cl)c2)n1/N=C/c1ccco1	0	0	0	0	0	-
COc1ccc(OC)c(C2Nc3c(Cl)ccc(C(=O)O)c3C3C=CCC32)c1 (stereo unspecified)	0	0	71.4	0	0	0
O=C(CNc1cccc(S(=O)(=O)N2CCOCC2)c1)Nc1ccccc1F	0	0	0	0	0	0
c1cc2c3c(cccc3c1)C(N1CCOCC1)=N2	0	0	0	+	0	0
O=[N+]([O-])c1cc(/C=N/n2c(-c3cccnc3)n[nH]c2=S)ccc1Cl	0	0	0	0	0	0
CCN(C(=O)CN1CCCc2cc(C)ccc21)c1c(N)n(Cc2ccccc2)c(=O)[nH]c1=O	-	-	-	-	-	0
O=c1[nH]c(=S)[nH]c2c1C(c1ccc(Cl)cc1)OC(CCc1ccccc1)C2 (stereo unspecified)	-	-	-	-	-	0
CCOC(=O)c1ccc(N2C(=O)C3C(/C=C/c4ccccc4)OC4(C(=O)c5ccccc5C4=O)C3C2=O)cc1 (stereo unspecified)	0	0	0	+	0	0
O=C(NNC(=O)c1ccncc1)Nc1ccc([N+](=O)[O-])cc1	0	0	0	+	0	0
